Test [1] is described as follows: inhibitors of TNFa-induced NFkB p65 translocation, primary screen, imaging, HUVEC, MLSMR starter and 10KST1 sets (AID 438;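 active = inhibition above 20% together with a positive visual image hit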;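 note: compound added about 3h40 before a 20 min TNFalpha stimulation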;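 for inhibition: signal is the nuclear over cytoplasmic p65 intensity ratio per well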). The note with it: HUVEC TNFa-induced p65 nuclear translocation; cell count: measured here: nuclei count (cytotoxicity indicator), at 2.08 µM; inhibition: at 2 µM, stronger effect = higher value, 0% TNFa-plus-vehicle, 100% no-TNFa wells.
Test [2] is described as follows: inhibitors of mutant huntingtin aggregation, primary screen, imaging, exon1htt(103Q)mCFP cells, high-content imaging (AID 483).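 For nuclei count: percent of the per-plate median nuclei count of sample wells.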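 Note: compound exposure lasted 3 days before fixation.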 The note with it: exon1htt(103Q)mCFP cell line, aggregate imaging, at 2 µM; inhibition of aggregation: stronger effect = higher value; nuclei count: measured here: cell count, toxicity.
Test [3] can be described thus: inhibitors of E-selectin induction by TNFa, primary screen, imaging, HUVEC, immunofluorescence, MLSMR starter and 10KST1 sets (AID 487;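 active = visually confirmed hit in the image check and inhibition above 20%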;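 for inhibition: signal is fraction of cell area covered by stained E-selectin grains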;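 for nuclei count: 100% = median nuclei count of all wells on the same plate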). The following applies: HUVEC TNFalpha-induced E-selectin immunofluorescence imaging, at 2 µM; inhibition: stronger effect = higher value; nuclei count: measured here: cell number, toxicity.
The target in test [4] is Voltage-gated potassium channel subunit beta-2 (Rattus norvegicus) (UniProt P62483). Briefly: KvBeta enzyme negative modulators, primary screen, biochemical, NADPH fluorescence (AID 622;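 active = fluorescence slope higher than the sample average by over 3 SD, cut at about -0.22 in these data, passing the limit was not always enough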;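 note: slope of raw intensity against log time taken from 70 to 1610 s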). The following applies: recombinant KvBeta, 4-cyanobenzaldehyde reduction, at 10 µM, stronger effect = higher value.
Sequence of Voltage-gated potassium channel subunit beta-2 (Rattus norvegicus) (P62483 whole entry, looked up): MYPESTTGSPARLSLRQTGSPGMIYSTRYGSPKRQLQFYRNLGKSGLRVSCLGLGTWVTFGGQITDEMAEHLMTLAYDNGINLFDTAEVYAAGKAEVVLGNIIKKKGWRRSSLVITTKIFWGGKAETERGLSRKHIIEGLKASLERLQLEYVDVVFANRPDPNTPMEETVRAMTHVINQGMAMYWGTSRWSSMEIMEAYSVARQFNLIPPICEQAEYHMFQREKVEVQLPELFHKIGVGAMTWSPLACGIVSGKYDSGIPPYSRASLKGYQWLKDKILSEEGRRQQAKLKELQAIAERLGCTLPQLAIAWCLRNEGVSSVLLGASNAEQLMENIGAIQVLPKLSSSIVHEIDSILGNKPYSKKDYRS
The target is the same in test [5]. Briefly: KvBeta positive modulators, primary screen, biochemical, NADPH fluorescence (AID 623;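 active = NADPH fluorescence slope more negative than the mean of all samples by about 3 SD, 99.7% confidence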;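 note: fluorescence intensity change per second fitted from 20 to 320 s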). The following applies: Recombinant KvBeta, NADPH fluorescence decrease slope, 10 min; at 10 µM; stronger effect = lower value.
In test [6] the target is Alpha-2C adrenergic receptor (Homo sapiens) (UniProt P18825). Nature of the test: modulators of alpha2C/GIRK thallium flux, primary screen, cell-based, HEK293 alpha2C/GIRK1/2 (AID 624;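 active = fluorescence slope after compound addition differing from the mean of all screened samples at 99.7% confidence, in either direction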;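 note: slope of fluorescence ratio to pre-addition baseline per second over 15 to 24 s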). The note with it: thallium flux BTC fluorescence, at 10 µM, actives lie on both sides.
Sequence of Alpha-2C adrenergic receptor (Homo sapiens) (P18825 whole entry, looked up): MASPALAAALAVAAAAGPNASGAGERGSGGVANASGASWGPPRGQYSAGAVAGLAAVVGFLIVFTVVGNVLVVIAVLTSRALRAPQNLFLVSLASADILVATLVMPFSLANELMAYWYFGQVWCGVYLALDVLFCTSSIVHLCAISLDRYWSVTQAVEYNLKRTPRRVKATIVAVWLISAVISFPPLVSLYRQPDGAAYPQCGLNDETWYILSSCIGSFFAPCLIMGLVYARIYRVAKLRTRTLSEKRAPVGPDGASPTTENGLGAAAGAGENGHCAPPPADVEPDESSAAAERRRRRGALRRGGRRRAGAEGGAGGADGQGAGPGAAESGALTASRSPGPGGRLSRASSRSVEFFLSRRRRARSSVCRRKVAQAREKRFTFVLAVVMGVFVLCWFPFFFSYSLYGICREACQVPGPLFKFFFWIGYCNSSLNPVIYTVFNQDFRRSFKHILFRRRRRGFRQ
Test [7] in a line: inhibitors of Sendai virus-induced IRF3 signaling, primary screen, TLR/RLR signaling modifier project, cell-based, Sendai virus stimulus, luciferase, 10K MLSCN set (AID 602276;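 active = inhibition at or above 50% at 10 µM; inactive = inhibition below 50%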;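 note: firefly luciferase from ISG56 promoter only with Renilla not read in this screen; 0% = Sendai virus plus DMSO and 100% = medium plus DMSO without virus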). The note with it: HEK293 RL24 IRF3 luciferase reporter, at 10 µM, stronger effect = higher value.
Test [8] in a line: inhibitors of poly I:C-induced TLR3 signaling, primary screen, cell-based, poly I:C stimulus, luciferase, 10K MLSCN set (AID 602277;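 active = inhibition of the reporter signal at or above 50%; inactive = inhibition below 50%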). The following applies: HEK293-TLR3 RL24 IRF3 luciferase reporter, at 10 µM, stronger effect = higher value. (In general: A reporter such as luciferase makes a cellular process visible.)

SMILES strings stand for the structures. Calls of active or inactive are those of the source.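 Rule for the calls, unless noted: active = visual image review flags a hit and inhibition of aggregation exceeds 20%; inconclusive = visual hit but inhibition at or below 20%; inactive = no hit on visual image review.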

On to `O=C(CSc1nc2ccccc2o1)NC(=O)NCc1ccco1`, for which the cell count in test [1] stood at 342. The inhibition (in general, the drop in the measured response relative to a control, in per cent) in test [1] is -1.8% (inactive); in test [3] it was -31.1% (inactive); in test [7], -2.31% (inactive); in test [8], 12.3% (inactive). In test [2], the inhibition of aggregation is -12.3% (inactive). Besides, the nuclei count in test [2] turned out to be 94.8%; in test [3] it was 112%. Moreover, the fluorescence slope in test [4] was -0.333 (inactive). For the same molecule, the NADPH fluorescence slope in test [5] is -3.3e-05 (inactive). For the same molecule, in test [6], the slope is 0.00371 (inactive).

For `COc1ccc(S(=O)(=O)NCc2ccc3c(c2)OCO3)cc1C(=O)O`, the cell count in test [1] came to 379. Also, the inhibition was -4.7% (inactive) in test [1], -41.3% (inactive) in test [3], 9.22% (inactive) in test [7] and 20.8% (inactive) in test [8]. In addition, in test [2], the inhibition of aggregation is -1.8% (inactive). Moreover, the nuclei count in test [2] was found to be 120%; in test [3], 107%. Further, the fluorescence slope in test [4] was -0.324 (inactive). Also, the NADPH fluorescence slope in test [5] was -8.9e-06 (inactive). In addition, the slope in test [6] is 0.00676 (inactive).

On to `CC(C)NC(=O)Nc1cccs1`, for which the cell count in test [1] was 708. Moreover, the inhibition is 3% (inactive) in test [1], -84.5% (inactive) in test [3], 11.4% (inactive) in test [7] and 4.68% (inactive) in test [8]. Also, the inhibition of aggregation in test [2] was 21.6% (inactive). In addition, the nuclei count was found to be 104% in test [2] and 105% in test [3]. Moreover, the fluorescence slope in test [4] is -0.507 (inactive). In test [5], the NADPH fluorescence slope was -5.6e-05 (inactive). Also, the slope in test [6] was 0.00565 (inactive).

For `Cc1ccc(NC(=O)COS(=O)c2ccc(C)cc2)cc1` (centres undefined), the cell count in test [1] is 420. For the same molecule, the inhibition in test [1] is 5.8% (inactive); in test [3], -11.2% (inactive); in test [7] it was 6.94% (inactive); in test [8], -1.39% (inactive). For the same molecule, the inhibition of aggregation in test [2] is 2.9% (inactive). The nuclei count in test [2] amounted to 94.3%; in test [3] it was 125%. Also, the fluorescence slope in test [4] was -0.58 (inactive). The NADPH fluorescence slope in test [5] was -2e-05 (inactive). For the same molecule, the slope in test [6] is 0.00583 (inactive).

For `CCOC(=O)N1CCC(NC(=O)c2ccc3c(c2)N(CC)CCS3)CC1`, in test [1], the cell count was 382. For the same molecule, the inhibition was -2.4% (inactive) in test [1], -62.7% (inactive) in test [3], 12.8% (inactive) in test [7] and 34.1% (inactive) in test [8]. Moreover, in test [2], the inhibition of aggregation is -22.2% (inactive). For the same molecule, the nuclei count in test [2] was found to be 70.3%; in test [3], 114%. Further, the fluorescence slope in test [4] was -0.0283 (active). The NADPH fluorescence slope in test [5] was -5.8e-06 (inactive). For the same molecule, the slope in test [6] was 0.00586 (inactive).

Consider `CCOc1cc2oc(=O)c3c(c2cc1Cl)CCC3`, for which the cell count in test [1] was 400. Moreover, the inhibition in test [1] was -2.6% (inactive); in test [3], -24.1% (inactive); in test [7], -5.28% (inactive); in test [8], -30.2% (inactive). Also, the inhibition of aggregation in test [2] was 5.2% (inactive). Further, the nuclei count in test [2] came to 104%; in test [3], 106%. In test [4], the fluorescence slope is -0.482 (inactive). Besides, the NADPH fluorescence slope in test [5] was 1.7e-05 (inactive). Moreover, the slope in test [6] was 0.00626 (inactive).

As to `COc1cccc(C(=O)Nc2ccc(NC(C)=O)cn2)c1`, the cell count in test [1] was found to be 759. The inhibition in test [1] was -4.3% (inactive); in test [3], -84.7% (inactive); in test [7], -36.2% (inactive); in test [8], -56% (inactive). In test [2], the inhibition of aggregation is -0.2% (inactive). Moreover, the values for the nuclei count in test [2] and in test [3] were 96.3% and 123%, respectively. In addition, the fluorescence slope in test [4] was -0.469 (inactive). The NADPH fluorescence slope in test [5] was -5.3e-05 (inactive). In test [6], the slope was 0.00617 (inactive).

Consider `O=C1c2ccccc2C(Nc2ccc3c(c2)OCCO3)N1Cc1ccco1` (centres undefined), for which the cell count in test [1] was 548. Also, the inhibition was -2% (inactive) in test [1], -106% (inactive) in test [3], 12.3% (inactive) in test [7] and 7.32% (inactive) in test [8]. Also, the inhibition of aggregation in test [2] is 17.5% (inactive). The results for the nuclei count in test [2] and in test [3] were 102% and 132%, respectively. Further, the fluorescence slope in test [4] is -0.589 (inactive). The NADPH fluorescence slope in test [5] is -2.3e-05 (inactive). For the same molecule, in test [6], the slope was 0.00424 (inactive).

For `COc1ccc2cc(CN(CCO)C(=O)c3ccc(Br)cc3)c(=O)[nH]c2c1`, in test [1], the cell count was determined as 333. In addition, the inhibition in test [1] is 5.3% (inactive); in test [3], -33% (inactive); in test [7] it was 11.6% (inactive); in test [8], 0.693% (inactive). The inhibition of aggregation in test [2] was -21.4% (inactive). For the same molecule, the nuclei count was found to be 119% in test [2] and 118% in test [3]. In addition, the fluorescence slope in test [4] is -0.613 (inactive). For the same molecule, the NADPH fluorescence slope in test [5] was -4.6e-05 (inactive). Besides, in test [6], the slope was 0.00437 (inactive).

The record behind these values is PubChem BioAssay.
